# The whole screen tested about 1,900 compounds, of which fewer than 10 were called active. Another 39% or so got no clear call; they are omitted.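 Rule for the calls: active = Green signal of the normal strain falls at least twice as much as red signal of the resistant mutant, with overall culture growth loss under a set limit; inconclusive = no clear call, values can overlap the other calls; inactive = the rest.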 The list is a sample of the results.
# How the values were obtained:
# [1] = growth inhibition of wild-type GFP E. coli, dose response, h38 mutant RFP, cherry-pick (AID 977622); conditions: 24 h; activity change: E. coli mixed culture, total growth OD600 at 50 uM, at 50 µM; E. coli WT ribosome GFP fluorescence, mixed culture, at 50 µM (top of the series)
# [2] = system: E. coli h38 humanized mutant ribosome RFP fluorescence, mixed culture, 24 h; test: as above; conditions: h38 mutant RFP at 50 uM; at 50 µM
smiles,measurement,setting,value
COC(=O)CN1C(=S)N(c2ccc(F)cc2)C(=O)C1CC(=O)Nc1ccc(OC)cc1 (stereo unspecified),activity change,[1],-4.61%
same,outcome,[1],inactive
same,activity change,[2],9.32%
CCOc1ccc(C(C)=O)cc1CN1C(=O)NC2(CCCCCCC2)C1=O,activity change,[1],-23.9%
same,outcome,[1],inactive
same,activity change,[2],-21%
O=C(c1ccc2c3c(cccc13)CC2)N1CCN(c2ncccn2)CC1,activity change,[1],-3.01%
same,outcome,[1],inactive
same,activity change,[2],-11.5%
Cc1ccc(NC(=O)CN(C)S(=O)(=O)c2cccc3cccnc23)cc1F,activity change,[1],-37.4%
same,outcome,[1],inactive
same,activity change,[2],-40.8%
O=c1[nH]c2cc([N+](=O)[O-])ccc2c2ccccc12,activity change,[1],4.42%
same,outcome,[1],inactive
COC(=O)c1cc2c(c3c4cc(F)ccc4n(S(=O)(=O)c4cccc(C)c4)c13)C(=O)N(Cc1ccco1)C2,activity change,[1],-11.5%
same,outcome,[1],inactive
same,activity change,[2],17.4%
O=C(Cc1ccc(Cl)cc1)c1ccc(O)cc1,activity change,[1],-1.58%
same,outcome,[1],inactive
Cc1ccc(Cc2c(-c3ccc(C#N)cc3)nc3ccc(Br)cn23)cc1,activity change,[1],2.82%
same,outcome,[1],inactive
same,activity change,[2],-11%
O=c1c2ccccc2cnn1Cc1n[nH]c(=S)n1C1CC2CCC1C2 (stereo unspecified),activity change,[1],-3.34%
same,outcome,[1],inactive
same,activity change,[2],-28.9%
Cc1cccc(-c2ccc([C@H]3[C@H](CO)N4CCCCN(S(=O)(=O)c5ccccc5C)C[C@@H]34)cc2)c1,activity change,[1],4.65%
same,outcome,[1],inactive
same,activity change,[2],11.4%
Nc1ccc2nc(-c3ccc(Cl)cc3)[nH]c2c1,outcome,[1],inactive
same,activity change,[2],-11.3%
CS(=O)(=O)N1CC2CCCN2c2ccc(C(F)(F)F)cc21 (stereo unspecified),activity change,[1],-10.4%
same,outcome,[1],inactive
same,activity change,[2],2.53%
Cc1ccc(C)c(N(CC(=O)NC2CCCC2)C(=O)c2oc(C(C)(C)C)cc2C)c1,activity change,[1],-14.2%
same,outcome,[1],inactive
same,activity change,[2],21%
COc1cc2ccccc2cc1C(=O)NC1CCCCC1,activity change,[1],-0.887%
same,outcome,[1],inactive
COCCCNC(=O)c1ccc(-c2nc3ccccc3nc2-c2ccccc2)cc1,activity change,[1],-2.27%
same,outcome,[1],inactive
same,activity change,[2],8.8%
Cc1ccc(NC(=O)CCCSc2ccccc2)cc1S(=O)(=O)N1CCOCC1,activity change,[1],7.64%
same,outcome,[1],inactive
same,activity change,[2],4.8%
NC(=O)c1cc(C(=O)c2ccc(Cl)cc2)c[nH]1,activity change,[1],-13.1%
same,outcome,[1],inactive
same,activity change,[2],0.863%
Cc1noc(C)c1NC(=O)Nc1ccc2c(c1)C(=O)N([C@@H](C)CO)C[C@H](C)[C@@H](CN(C)C(=O)Nc1ccc3c(c1)OCO3)OCCCC[C@H](C)O2,activity change,[1],-13.3%
same,outcome,[1],inactive
same,activity change,[2],7.1%
O=C(c1ccccc1)N(c1ccccc1)c1nccc2ccccc12,activity change,[1],-7.9%
same,outcome,[1],inactive
same,activity change,[2],31.1%
Cc1ccc(S(=O)(=O)Nc2ccccc2CNc2cccc(C)n2)cc1,activity change,[1],-17.7%
same,outcome,[1],inactive
CCC(C(=O)Nc1ccsc1C(=O)OC)c1ccccc1 (stereo unspecified),activity change,[1],-5.91%
same,outcome,[1],inactive
same,activity change,[2],40.7%
CCOc1ccc(-c2nc(-c3cccs3)c(CC(=O)O)s2)cc1OC,activity change,[1],-21.4%
same,outcome,[1],inactive
same,activity change,[2],-8.71%
COc1ccc(NS(=O)(=O)c2ccc(Cl)c(NC(=O)c3ccccc3F)c2)cc1,activity change,[1],-40%
same,outcome,[1],inactive
same,activity change,[2],-6.96%
Cc1noc(C)c1NC(=O)Nc1ccc2c(c1)C(=O)N([C@@H](C)CO)C[C@@H](C)[C@H](CN(C)C(=O)Nc1ccc3c(c1)OCO3)OCCCC[C@H](C)O2,activity change,[1],-12.5%
same,outcome,[1],inactive
same,activity change,[2],-3.87%
COc1cc(-c2ccc(N3C(c4ccsc4)=Cc4ccc(F)cc4C3c3c[nH]c4ccc(C#N)cc34)cc2)cc(OC)c1OC (stereo unspecified),activity change,[1],7.16%
same,outcome,[1],inactive
same,activity change,[2],8.77%
c1ccc2c(c1)CSc1ccccc1N2,activity change,[1],-5.5%
same,outcome,[1],inactive
same,activity change,[2],-11.4%
CC(C)=C(c1ccc(Cl)cc1)c1c(N)ncnc1N,activity change,[1],-10.9%
same,outcome,[1],inactive
same,activity change,[2],-21.6%
